Screens (PubChem BioAssay)
Most compounds without a hit are left out; they make up all but 2.3% or so of the library.
A549 viability: counter-screen for Nrf2 inhibitors: cytotoxicity in A549 cells; Potency, µM (titrated, usually from 46 µM), inactives show at the top dose activity change, negative = cytotoxicity, most hits filed as inhibitors; A549 ARE-Fluc cells, CellTiter-Fluor viability, 18-24 h; 390,000 compounds, 0.16% hits; note: potency is the fitted concentration of half-maximal effect; % is set by controls: 0 for no effect and ±100 for the full control effect
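A549 ARE_Fluc cells in 5% FBS OPTI-MEM were exposed to compounds in concentration-response for 18-24 h at 37 deg C. Viability was read by CellTiter-Fluor fluorescence (Ex 405/Em 525) after 30 min, before the luciferase read.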
IL-2 act: IL-2 activation; IL-2 activation reporter assay, cell-based qHTS; stimulated with anti-CD3/CD4/CD28 beads; in transgenic mouse T cells; activation, % (series mostly up to about 46 µM); 360,000 compounds, 0.065% hits; AID 652025; in the data active = activation above about 50%; inconclusive = mostly about 30% to 49%; note: 0% is about no effect
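Screening format: compound pinned onto unstimulated transgenic mouse T cells, 60 min incubation, then anti-CD3/anti-CD4/anti-CD28 bead stimulation for 18 hours at 37 degrees C, followed by EGFP and DsRed detection.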
Nrf2 activator: activates Nrf2 signaling; 410,000 compounds, 0.31% hits; AREc32 ARE-luciferase reporter (MCF7-derived line), luminescence, 24 h; Potency, µM (titrated, usually from 46.1 µM), for inactives: top-dose activation, most hits filed as activators; AID 624171; note: potency is the fitted concentration of half-maximal effect; % of control where 0% means no effect; nearly all actives have a fitted effect of over 65% in size
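ARE-driven firefly luciferase activity in AREc32 cells measured after a 24 hr compound exposure at 37 deg C, using Steady-Glo reagent and a 30 min room-temperature hold.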
Nrf2 block: blocks Nrf2 signaling; A549 ARE-Fluc reporter, luciferase luminescence, 18-24 h; Potency, µM (series often up to 46 µM), for the others: top-dose activity change, negative = inhibition, usual class: inhibitors; 360,000 compounds, 2.1% hits; AID 504444; note: potency is the fitted concentration of half-maximal effect; % is set by controls: 0 for no effect and ±100 for the full control effect; nearly all actives have a fitted effect of over 60% in size
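A549 ARE_Fluc cells, 5000/well, 5% FBS OPTI-MEM; compounds in dose-response, 18-24 h at 37 °C/5% CO2; CellTiter-Fluor viability read (Ex 405/Em 525), then BugLite luciferase luminescence = Nrf2 activity.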
* marks the source's active call; other numbers are inactive results. Unless noted, calls come from the whole dose curve; as a rule, active = well fitted curve in the direction sought with a large enough effect; inconclusive = small, poorly fitted or top-dose-only effect, or another doubt; inactive = no such curve, though single readings can be large; an effect the other way counts as inactive or inconclusive.

What do the screens show for `CC[C@H](C)[C@H]1O[C@]2(CC[C@@H]1C)C[C@@H]1C[C@@H](CC=C(C)[C@@H](O[C@H]3C[C@H](OC)[C@@H](O[C@H]4C[C@H](OC)[C@@H](O)[C@H](C)O4)[C@H](C)O3)[C@@H](C)C=CC=C3CO[C@@H]4[C@H](O)C(C)=C[C@@H](C(=O)O1)[C@]34O)O2`?
A549 viability: 23µM*; IL-2 act: -1; Nrf2 activator: 5%; Nrf2 block: 5.8µM*

How did Cc1cc([N+](=O)[O-])ccc1NC(=O)CN1C2CCC1CC(NC(=O)NC13CC4CC(CC(C4)C1)C3)C2 (configuration not stated) do in these assays?
A549 viability: -18%; IL-2 act: -4; Nrf2 activator: 0%; Nrf2 block: 16µM*

How did COc1ccc(CCNC(=O)Cn2cc(S(=O)(=O)Cc3cccc(Cl)c3)c3ccccc32)cc1OC do in these assays?
A549 viability: inconclusive; Nrf2 activator: 1%; Nrf2 block: 21µM*

Results for CCCCC1(CO)C(=O)N(c2ccccc2)N(c2ccccc2)C1=O ?
A549 viability: 2%; IL-2 act: 0; Nrf2 activator: 0%; Nrf2 block: -1%

What do the screens show for `CC(=O)c1sc2nc(-c3cccs3)ccc2c1N`?
A549 viability: -4%; IL-2 act: 0; Nrf2 activator: 13µM*; Nrf2 block: inconclusive

What do the screens show for `CCOc1cccc(C2c3c(oc4ccc(F)cc4c3=O)C(=O)N2c2cc(C)ccn2)c1` (configuration not stated)?
A549 viability: 1%; Nrf2 activator: 5%; Nrf2 block: 6%

What do the screens show for `CCC(C)(C)c1ccc(Oc2cccc(C(=O)O)c2)cc1`?
A549 viability: 1%; IL-2 act: 0; Nrf2 activator: 4%; Nrf2 block: inconclusive

What do the screens show for `CC(C)(C)C(=O)NC(=S)NNC(=O)c1sc2ccccc2c1Cl`?
A549 viability: inconclusive; IL-2 act: 0; Nrf2 activator: -1%; Nrf2 block: 5.8µM*

What do the screens show for `CCc1nn(CC(=O)N2CCCCC2)c(=O)c2cc3sccc3n12`?
A549 viability: 4%; Nrf2 activator: 1%; Nrf2 block: -8%

What do the screens show for `Cc1ccc(Sc2c(C)nn(C(=O)COc3ccccc3Br)c2C)cc1`?
A549 viability: 10%; Nrf2 activator: 1%; Nrf2 block: 13%

What do the screens show for `O=c1c2sc3nc(N4CCOCC4)c4c(c3c2ncn1-c1ccccc1)CCCC4`?
A549 viability: 11%; IL-2 act: -1; Nrf2 activator: 0%; Nrf2 block: 13µM*

Results for CCC(Sc1ccc(Cl)cc1)C(=O)Nc1nnc(-c2cccc([N+](=O)[O-])c2)s1 (configuration not stated) ?
A549 viability: 14%; IL-2 act: 0; Nrf2 activator: 13µM*; Nrf2 block: inconclusive

How did CC1CN(CC(=O)Nc2cccc(C(=O)Nc3cccc(C(F)(F)F)c3)c2)CC(C)O1 (configuration not stated) do in these assays?
A549 viability: -22%; IL-2 act: -1; Nrf2 activator: 2%; Nrf2 block: 16µM*

What do the screens show for `O=C(COc1ccc([N+](=O)[O-])cc1)N1CCN(c2nnc(-c3ccccc3)c3ccccc23)CC1`?
A549 viability: -10%; IL-2 act: 0; Nrf2 activator: 0%; Nrf2 block: 23µM*

Results for c1coc(-c2nc3cc4ccccc4cc3nc2-c2ccco2)c1 ?
A549 viability: -12%; Nrf2 block: inconclusive

How did COc1ccccc1C(=O)Nc1nc2ccccc2s1 do in these assays?
A549 viability: 3%; IL-2 act: 0; Nrf2 activator: -6%; Nrf2 block: 6.5µM*

What do the screens show for `Cc1cc(=O)c2cc(C(=O)Nc3ccccc3C)ccc2[nH]1`?
A549 viability: 7%; Nrf2 activator: 0%; Nrf2 block: 21µM*

What do the screens show for `CCN(C(=O)COC(=O)c1ccc2ccccc2c1)c1c(N)n(Cc2ccccc2)c(=O)[nH]c1=O`?
A549 viability: inconclusive; IL-2 act: -1; Nrf2 activator: -2%; Nrf2 block: 23µM*

Results for Cc1ccccc1CN1CCCN(CC(=O)Nc2ccc3c(c2)OCCO3)S1(=O)=O ?
A549 viability: -3%; Nrf2 activator: 0%

What do the screens show for `CC(C)(C)c1ccc(C(=O)Nc2ccc(NC(=O)c3ccco3)cc2)cc1`?
A549 viability: inconclusive; IL-2 act: -2; Nrf2 activator: 10%; Nrf2 block: 9.2µM*

How did COc1ccc(NC(=O)c2ccco2)cc1NC(=O)c1ccco1 do in these assays?
A549 viability: -10%; IL-2 act: 0; Nrf2 activator: 3%; Nrf2 block: 13%
